Screening results deposited in PubChem BioAssay by National Center for Advancing Translational Sciences (NCATS).
The list is not random: actives were taken first. Their share in the collection is about 2.3%.
BRCT PPI red – inhibitors of human BRCA1 BRCT-phosphoprotein interaction (red fluorophore); P38398; BRCT-phosphopeptide binding, red fluorescence polarization; Potency, µM (titrated, usually from 76.9 µM), usual class: inhibitors; 0.03% of 75,000 active
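Fluorescence polarization: 100 nM His-tagged BRCA1 BRCT with 100 nM TAMRA-labelled phospho-BACH1 decapeptide, phosphate buffer pH 7.3 with 150 mM NaCl, DTT, 0.01% Tween 20; 12 min RT. Binding inhibition seen as FP decrease.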
YjeE inh – YjeE (TsaE) inhibition, E. coli; P0AF67; purified YjeE enzyme, qHTS inhibition assay; Potency, µM; 0.05% of 71,000 active
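Purified YjeE (10 uM) with BODIPY Texas Red-labeled ADP probe (2 uM); compounds pin-transferred, 15 min at room temperature. Binding inhibition read as decreased fluorescence polarization; ADP titration as control.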
BRCT PPI green – BRCA1 BRCT-phosphoprotein interaction inhibition. P38398. BRCA1 BRCT-phosphopeptide binding, green fluorescence polarization. Potency, µM (doses to about 76.9 µM), hits mostly inhibitors. 0.05% of 75,000 active
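Fluorescence polarization: His-tagged BRCT (~35 kDa BRCA1 C-terminus, 250 nM) bound to 100 nM fluorescein-labeled phosphorylated 10-aa BACH1 peptide, pH 7.3 phosphate buffer with DTT and Tween 20. Compounds incubated 12 min at room temperature; inhibition read as lowered polarization.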
DNA Pol III inh – inhibitors of bacterial DNA polymerase III holoenzyme; Potency, µM (series often up to 57.1 µM); reconstituted DNA polymerase III holoenzyme replication, biochemical; 0.25% of 71,000 active; AID 603
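Reconstituted *E. coli* holoenzyme (0.35 nM Pol III, 1 nM beta, 154 nM SSB, 2 nM primase) was preincubated with compound for 15 min at RT. Synthesis on 1.4 nM ssM13Gori ran 35 min, then was stopped with PicoGreen/EDTA and read as dsDNA fluorescence.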
Tau fil binding – binders of human tau filaments; recombinant tau filaments, thioflavin S fluorescence, 15 h; filaments grown with octadecylsulfate alongside compound; 2% of 71,000 active; Potency, µM (highest dose often 57.1 µM); P10636;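 also: actives lower thioflavin S fluorescence by blocking filaments or displacing dye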
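Quantitative HTS: thioflavine S signal from ODS-induced tau filaments, excited at 450 nm, emission 510 nm. Conditions: 1 uM tau, 30 uM ODS, 15 h at 37 C, pH 7.4.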
Hsp90 Hop PPI – changes Hsp90-Hop TPR2A binding signal, up or down. AlphaScreen TPR2A-His6 binding biotin-Hsp90 C-terminal peptide. Potency, µM (titrated, usually from 57 µM). 0.44% of 71,000 active; active = well fitted curve in either direction with a large enough effect; inconclusive = small, poorly fitted or top-dose-only effect, or another doubt
Of the large screens only hits and unclear results are named; the others gave an inactive call; ! = not active in a repeat. Unless noted, calls follow the shape of the dose curve; as a rule, active = well fitted curve in the direction sought with a large enough effect; inconclusive = small, poorly fitted or top-dose-only effect, or another doubt; inactive = no such curve, though single readings can be large; an effect the other way counts as inactive or inconclusive.

COc1cccc(-c2cc(=O)c3cc(O)ccc3o2)c1	Tau fil binding 32µM
COc1ccc(OC)c(N=c2oc3c(OC)cccc3cc2C(=O)NCc2ccco2)c1	Tau fil binding 0.794µM
NC([N-]/N=C/c1ccccn1)=[S]=[Fe].O=S(=O)(O)O	Hsp90 Hop PPI 1.26µM
Brc1ccc2[nH]c3nc(SCCN4CCOCC4)nnc3c2c1	Tau fil binding 12.6µM
CCn1c2ccccc2c2cc(NC(=O)Cc3ccc(S(=O)(=O)N4CCOCC4)s3)ccc21	Tau fil binding 6.31µM
CCN(CC)c1ccc(NC(=O)c2ccc(Br)o2)cc1	Tau fil binding 3.16µM
C[C@@H]1NCC[C@H](CC(=O)O)[C@H]1CC(=O)O	none
CNC(=O)[C@H](C)[C@H]1C[C@]1(C)[C@H](NC(=O)OCc1ccccc1)c1ccccc1	none
Cc1cccc(C)c1OC[C@@H](N)C(C)C	none
CC(=O)Nc1ccc(N2CCN(Cc3ccccc3F)CC2)cc1	none
c1cc2c3c(c1)c1c(n3CCNC2)CCCC1	Tau fil binding 31.6µM
CC(C)(C)c1ccc(S(=O)(=O)/C=C\C#N)cc1	YjeE inh inconclusive
NNc1nncc2ccccc12	Hsp90 Hop PPI 12.6µM!
CCOC(=O)CCN1C(=O)[C@H]2[C@H]3[C@H](O)[C@H](O)C/C(=N/OCc4ccccc4)[C@H]3CC[C@@H]2C1=O	none (no result: YjeE inh, DNA Pol III inh, Tau fil binding, Hsp90 Hop PPI)
FC(F)C(F)(F)C(F)(F)C(F)(F)c1cc(-c2ccccc2)n[nH]1	Tau fil binding 10µM
O=C(Nc1ccc(F)cc1F)c1cc(-c2ccco2)on1	Tau fil binding 20µM
c1coc(-c2nc(-c3ccco3)c(-c3ccco3)nc2-c2ccco2)c1	BRCT PPI red inconclusive, BRCT PPI green 13µM, DNA Pol III inh 1.6µM, Tau fil binding inconclusive, Hsp90 Hop PPI inconclusive
Cn1cccc1C(=O)N1CCC2(CC1)CCN(c1ccccc1)CC2	none
COCc1cc(=O)n2c(-c3ccccc3OC)n[nH]c2n1	none
CCCOC(=O)c1ccc(Oc2c(-c3ccc(OC)cc3O)n[nH]c2C)cc1	none
Cn1c(N)nc2c(nc(OCc3ccccc3)n2[C@@H]2O[C@H](CO)[C@@H](O)[C@@H]2O)c1=O	none
Nc1ncnc2c1nc(Br)n2[C@H]1O[C@H]2COP(=O)(O)O[C@H]2[C@@H]1O	Tau fil binding 39.8µM
COc1ccccc1N1CCN(S(=O)(=O)c2ccc3c4c(cccc24)C(=O)N3C)CC1	Tau fil binding 25.1µM
Cc1ccc(-n2nc(C)c3c2OC(N)=C(C#N)C3c2ccoc2)cc1 (centres undefined)	Tau fil binding 31.6µM
O=C(O)Cn1c(=O)oc2cc(S(=O)(=O)N3CCOCC3)ccc21	none
O=C1c2c(O)ccc(O)c2C(=O)c2c(NCCNCCO)ccc(NCCNCCO)c21	YjeE inh 79.4µM!, DNA Pol III inh 1µM, Tau fil binding 3.98µM, Hsp90 Hop PPI 15.8µM!
Cc1cc(Nc2ccc(O)cc2)ccc1N	YjeE inh 100µM, Tau fil binding 2µM, Hsp90 Hop PPI inconclusive
C#C[C@@]1(O)CCC2C3CCc4cc(O)ccc4C3CC[C@@]21C (some centres undefined)	none (no result: YjeE inh, DNA Pol III inh, Tau fil binding, Hsp90 Hop PPI)
CC(=O)OCC(=O)[C@]1(O)C(C)CC2C3CCC4=CC(=O)C=C[C@@]4(C)[C@]3(F)C(O)C[C@@]21C (some centres undefined)	none (no result: YjeE inh, DNA Pol III inh, Tau fil binding, Hsp90 Hop PPI)
O=S(=O)(NCC1CC1)c1cccc(S(=O)(=O)N2CCCC2)c1	none
CN(C)CCCO[C@H]1[C@H]([C@H](O)CO)O[C@H]2OC(C)(C)O[C@@H]21	none
CCCc1ccc(Oc2cn[nH]c2-c2ccc(O)cc2O)cc1	Tau fil binding 0.794µM
COc1cccc2c1NC(C(=O)O)C1CC=CC21 (centres undefined)	YjeE inh inconclusive, DNA Pol III inh 25.1µM
O=C1c2ccccc2C(=O)c2c(NC3CCCCC3)ccc(Nc3ccc(S(=O)(=O)O)cc3)c21	YjeE inh 13µM, Tau fil binding 3.2µM, Hsp90 Hop PPI 4µM
COC(=O)C(C#N)c1nc2ccccc2nc1N1CCN(Cc2ccc3c(c2)OCO3)CC1 (centres undefined)	Tau fil binding 12.6µM
CC(=O)N1CCN(c2ccc(Nc3ncnc4c3oc3ccccc34)cc2)CC1	Tau fil binding 25.1µM
NC(=O)C/C=C\CC(N)=O	none
NS(=O)(=O)c1cc2c(cc1Cl)N[C@H](Cc1ccccc1)NS2(=O)=O	none
CCCCNC(=O)c1ccc2nc(-c3ccco3)c(-c3ccco3)nc2c1	YjeE inh inconclusive, DNA Pol III inh 15.8µM, Tau fil binding inconclusive, Hsp90 Hop PPI inconclusive
